Laboratory results taken from PubChem BioAssay AID588333 (National Center for Advancing Translational Sciences (NCATS), 2011).
Activity calls are given as the source filed them.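 Rule for the calls: active = compounds that kill cultured T. brucei parasites with a half-maximal potency under 200 micromolar; inactive = compounds with no measurable potency.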

Test: Confirmatory Assay to Find Inhibitors of T. brucei phosphofructokinase: T. brucei in vitro Parasite Assay
Settings: T. brucei brucei culture viability, Alamar Blue, 72 h
Text: Various species of the protozoan family Trypanosomatidae are responsible for a range of serious human diseases in tropical and subtropical areas of the world. […] Many of the disorders caused by trypanosomatids are fatal if left untreated, but most currently used drugs are inefficient and toxic. […] Oxidative metabolism involving the mitochondrial tricarboxylic acid cycle and oxidative phosphorylation are repressed in these parasites, and recent RNA interference (RNAi) experiments have shown that even partial depletion of certain individual glycolytic enzymes can lead to the death of cultured parasites. One such glycolytic enzyme, phosphofructokinase (PFK), catalyzes the formation of fructose-1,6-bisphosphate (F1,6BP) and ADP from fructose-6-phosphate (F6P) and ATP, and in many metabolic circumstances makes an important contribution to the control of flux through the glycolytic pathway. As a specific glycolytic target, PFK is particularly attractive as it catalyzes the first irreversible step in glycolysis, and structural and kinetic studies have shown very substantial and essential differences from corresponding host enzymes, allowing for the discovery of parasite-selective inhibitors. Selected active compounds were additionally tested in a well-validated in vitro parasite assay to determine the relative potencies of lead compounds against live T. brucei cultures. H Chemical Genomics Center [NCGC] NIH Molecular Libraries Probe Centers Network [MLPCN] MLPCN Grant: MH092153-01 Assay Submitter (PI): Malcom Walkinshaw, University of Edinburgh
Dilutions of T. brucei brucei were incubated in modified Iscove's cell culture medium (supplemented with 10% FBS, 0.05 mM bathocuproine sulfonate, 1.5 mM L-cysteine, 1 mM hypoxanthine, 0.2 mM 2-mercaptoethanol, 1 mM sodium pyruvate and 0.16 mM thymidine) with titrations of compound for 72 hours. The cell density is adapted so that after 72 hours of incubation, the cells are at the end of the logarithmic growth phase (~5x104 tryps/mL). General morphology and motility were recorded after incubation, and Alamar Blue dye was added as a fluorescent marker of viability (ex530/em590) and read on a fluorescent plate reader following 4 hrs of incubation at 37 degrees C. The results of this assay were used to prioritize medicinal chemistry efforts in conjunction with the human cell toxicity assay to give a measure of relative parasite/host toxicity ratio.

SMILES | Potency | outcome
Cc1cc(NS(=O)(=O)c2ccc(NC(=O)Cc3ccc(Cl)c(Cl)c3)cc2)no1 | 26.8 µM (active) | 
O=C(Cc1ccc(Cl)c(Cl)c1)Nc1ccc(S(=O)(=O)Nc2ccon2)cc1 | 16.3 µM (active) | 
Cc1cc(NS(=O)(=O)c2ccc(NC(=O)Cc3ccc(Cl)c(Cl)c3)cc2)on1 | 157 µM (active) | 
COc1ccc(CC(=O)Nc2ccc(S(=O)(=O)Nc3cc(C)on3)cc2)cc1OC |  | inactive
O=C(Cc1ccc(Cl)c(Cl)c1)Nc1ccc(S(=O)(=O)Nc2cccc(C(=O)O)c2)cc1 | 105 µM (active) | 
Cc1cc(NS(=O)(=O)c2ccc(NC(=O)Cc3ccc(Cl)c(F)c3)cc2)no1 | 38.9 µM (active) | 
O=C(Cc1ccc(Cl)c(Cl)c1)Nc1ccc(S(=O)(=O)Nc2ccc(C(=O)O)cc2)cc1 |  | inactive
